Measured values reported in the supplement of paper PMC8728848.
The full list was thinned out, with the strongest signals kept by preference.

Columns and labels:
Assay in all cases: glycan array binding signal (z-score within array); higher = stronger binding
Conditions in all cases: glycan notation: IUPAC condensed, linker removed
[1] = target: Fuc(a1-2)Gal(b1-3)GalNAc(b1-3)Gal
Procedure, shortened: (§1)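 Negative Z-scores can be read as non-binding. The Z-score is calculated within each array and then averaged across arrays of one protein sequence at different concentrations or buffers and across linkers. Arrays, 3228 in all, were curated from the Consortium for Functional Glycomics database and kept only where the protein sequence was available.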

[2] = target: Fuc(a1-2)Gal(b1-3)GlcNAc(b1-2)Man(a1-3)[Fuc(a1-2)Gal(b1-3)GlcNAc(b1-2)Man(a1-6)]Man(b1-4)GlcNAc(b1-4)GlcNAc
Procedure, shortened: as §1

[3] = target: Fuc(a1-2)Gal(b1-4)[Fuc(a1-3)]GlcNAc(b1-3)GalNAc
Procedure, shortened: as §1

[4] = target: Fuc(a1-2)Gal6S(b1-3)GlcNAc
Procedure, shortened: as §1

[5] = target: Fuc(a1-2)[Gal(a1-3)]Gal(b1-4)GlcNAc(b1-6)GalNAc
Procedure, shortened: as §1

[6] = target: Fuc(a1-2)[GalNAc(a1-3)]Gal(b1-3)GlcNAc(b1-2)Man(a1-3)[Fuc(a1-2)[GalNAc(a1-3)]Gal(b1-3)GlcNAc(b1-2)Man(a1-6)]Man(b1-4)GlcNAc(b1-4)GlcNAc
Procedure, shortened: as §1

[7] = target: Fuc(a1-2)[GalNAc(a1-3)]Gal(b1-3)GlcNAc(b1-3)GalNAc
Procedure, shortened: as §1

[8] = target: Fuc(a1-2)[GalNAc(a1-3)]Gal(b1-4)Glc
Procedure, shortened: as §1

[9] = target: Fuc(a1-2)[GalNAc(a1-3)]Gal(b1-4)GlcNAc(b1-3)Gal(b1-4)GlcNAc
Procedure, shortened: as §1

[10] = target: Fuc(a1-2)[GalNAc(a1-3)]Gal(b1-4)[Fuc(a1-3)]GlcNAc(b1-3)GalNAc
Procedure, shortened: as §1

[11] = target: Fuc(a1-3)[Gal(b1-4)]GlcNAc(b1-4)Gal(b1-4)[Fuc(a1-3)]GlcNAc
Procedure, shortened: as §1

[12] = target: Fuc(a1-3)[Gal(b1-4)]GlcNAc(b1-6)GalNAc
Procedure, shortened: as §1

[13] = target: Fuc(a1-3)[Gal(b1-4)]GlcNAc6S
Procedure, shortened: as §1

Gal(a1-2)Gal = target: Gal(a1-2)Gal
Procedure, shortened: as §1

[14] = target: Gal(a1-3)Gal(b1-3)GlcNAc(b1-2)Man(a1-3)[Gal(a1-3)Gal(b1-3)GlcNAc(b1-2)Man(a1-6)]Man(b1-4)GlcNAc(b1-4)GlcNAc
Procedure, shortened: as §1

Gal(a1-3)Gal(b1-4)GlcNAc = target: Gal(a1-3)Gal(b1-4)GlcNAc
Procedure, shortened: as §1

Gal(b1-3)Gal = target: Gal(b1-3)Gal
Procedure, shortened: as §1

[15] = target: Gal(b1-3)GlcNAc(b1-2)Man(a1-3)[GlcNAc(b1-4)][Gal(b1-3)GlcNAc(b1-2)Man(a1-6)]Man(b1-4)GlcNAc(b1-4)GlcNAc
Procedure, shortened: as §1

[16] = target: Gal(b1-3)[GlcNAc(b1-6)]GalNAc
Procedure, shortened: as §1

[17] = target: Gal(b1-4)GlcNAc(b1-3)Gal(b1-4)GlcNAc
Procedure, shortened: as §1

[18] = target: Gal(b1-4)GlcNAc(b1-3)GalNAc
Procedure, shortened: as §1

Gal6S(b1-4)Glc = target: Gal6S(b1-4)Glc
Procedure, shortened: as §1

[19] = target: GalNAc(a1-3)GalNAc(b1-3)Gal(a1-4)Gal(b1-4)Glc
Procedure, shortened: as §1

[20] = target: GalNAc(b1-3)Gal(a1-4)Gal(b1-4)GlcNAc(b1-3)Gal(b1-4)Glc
Procedure, shortened: as §1

GalNAc6S(b1-4)GlcNAc = target: GalNAc6S(b1-4)GlcNAc
Procedure, shortened: as §1

[21] = target: GlcNAc(a1-4)Gal(b1-4)GalNAc
Procedure, shortened: as §1

[22] = target: GlcNAc(a1-4)Gal(b1-4)GlcNAc(b1-3)Gal(b1-4)[Fuc(a1-3)]GlcNAc(b1-3)Gal(b1-4)[Fuc(a1-3)]GlcNAc
Procedure, shortened: as §1

[23] = target: GlcNAc(b1-3)Gal(b1-4)GlcNAc
Procedure, shortened: as §1

[24] = target: GlcNAc(b1-3)Gal(b1-4)GlcNAc(b1-3)Gal(b1-4)GlcNAc
Procedure, shortened: as §1

GlcNAc(b1-6)GalNAc = target: GlcNAc(b1-6)GalNAc
Procedure, shortened: as §1

Kdn(a2-3)Gal(b1-4)Glc = target: Kdn(a2-3)Gal(b1-4)Glc
Procedure, shortened: as §1

[25] = target: Kdn(a2-3)Gal(b1-4)[Fuc(a1-3)]GlcNAc
Procedure, shortened: as §1

Man(a1-3)[Man(a1-6)]Man = target: Man(a1-3)[Man(a1-6)]Man
Procedure, shortened: as §1

[26] = target: Neu5Ac(a2-3)Gal(b1-3)GlcNAc(b1-3)GalNAc
Procedure, shortened: as §1

[27] = target: Neu5Ac(a2-3)Gal(b1-4)[Fuc(a1-3)]GlcNAc(b1-3)Gal(b1-4)[Fuc(a1-3)]GlcNAc(b1-3)Gal(b1-4)[Fuc(a1-3)]GlcNAc
Procedure, shortened: as §1

[28] = target: Neu5Ac(a2-3)Gal(b1-4)[Fuc(a1-3)]GlcNAc(b1-3)GalNAc
Procedure, shortened: as §1

[29] = target: Neu5Ac(a2-3)Gal6S(b1-4)[Fuc(a1-3)]GlcNAc
Procedure, shortened: as §1

Neu5Ac(a2-6)Gal(b1-4)Glc = target: Neu5Ac(a2-6)Gal(b1-4)Glc
Procedure, shortened: as §1

[30] = target: Neu5Ac(a2-6)Gal(b1-4)GlcNAc(b1-2)Man(a1-6)[Gal(b1-4)GlcNAc(b1-2)Man(a1-3)]Man(b1-4)GlcNAc(b1-4)GlcNAc
Procedure, shortened: as §1

[31] = target: Neu5Ac(a2-6)Gal(b1-4)GlcNAc(b1-2)Man(a1-6)[Man(a1-3)]Man(b1-4)GlcNAc(b1-4)GlcNAc
Procedure, shortened: as §1

[32] = target: Neu5Ac(a2-8)Neu5Ac(a2-3)[Gal(b1-3)GalNAc(b1-4)]Gal(b1-4)Glc
Procedure, shortened: as §1

[33] = target: Neu5Ac(a2-8)Neu5Ac(a2-8)Neu5Ac(a2-8)Neu5Ac(a2-3)[GalNAc(b1-4)]Gal(b1-4)Glc
Procedure, shortened: as §1

[34] = target: Neu5Ac9Ac(a2-3)Gal(b1-3)GlcNAc
Procedure, shortened: as §1

B1: PitA (Streptococcus oralis), G3F8D8 (protein)
chain: MNIRFDFKKVQIIARRLVTLLAILFLCAPISLLNADSTTEPQTTLHKTITPISGQDDKYELSLDITSKLGTETQTDPLDVVLVADLSGSMQNQDVQSFDGRTISRIDALKNTLRGTNGRKGLIDTILSNSNNRLSMVGFGGKIDNKKVDQYWDGNKWRLFRPYWPYERMTKYYDGVSPWDDANTILGWSNNARAAKTAVYNMSIAGGNSIGTESGIGTGTNIGAGLTLANQLMGSARSNAKKVVILLSDGFANMVYDANGYTIYNYNNEDPNIETAPQWFWDRLNNNLNSLSYSLAPTLDGFYSIKFRYSNNVDSITSLQYYMRQHNASIPNEIFSANDEDQLRDSFKDITDKILPLGIHHVSIKDVLSKYVQLLPNGSSEFRVVKEKDGSSEILIENQVTFDTKTTSEGLVEVTAKFSPNYSLEDGARYVLKFTVTSSQEALDAIAGDKKLEAGDAEGSDVNKLYSNKGASVTYSYGIGNSQTKTKEYSDNPTFKPSDPLTVPVEVEWQGVTGARTVITADQPSNVELKLVQKNKNGGSDNQDYRKTNVNVSKNVSNETRNFEKVAKGYQYDLIAPDVPAFTKEIKNVGTESKPSFKVIYKQLPSLTIKKVLEAENNLNKEFRIKVKLTSPDSKPLNGTFGEITVVNGEAEIRVEKRKRWEGILSYLPRGTHYKVEEEAASTNGYHVTYENQEGDLNKDETSIVTNHKLPSLSVTKKVTGVFANLLKSFKITINIRDAQNSPLNGTYTATVNNKRTPLQFTNGRASIDLNKDQTIKIYGLPLDSHYTVEEESNSSRGYQVSYENQEGKLDGDKSATVTNNKNSVPETGVDFLSSTLMLGIILPLGGIFFTILLGYLVVHRRK
glycan array binding signal (z-score) [1]: 10.3
glycan array binding signal (z-score) [2]: 0.06
glycan array binding signal (z-score) [3]: 7.27
glycan array binding signal (z-score) [4]: -0.656
glycan array binding signal (z-score) [5]: 0.131
glycan array binding signal (z-score) [6]: -0.473
glycan array binding signal (z-score) [7]: 4.75
glycan array binding signal (z-score) [8]: -0.125
glycan array binding signal (z-score) [9]: -0.715
glycan array binding signal (z-score) [10]: 5.3
glycan array binding signal (z-score) [11]: 0.05
glycan array binding signal (z-score) [12]: 4.67
glycan array binding signal (z-score) [13]: 0.782
glycan array binding signal (z-score) (Gal(a1-2)Gal): -0.212
glycan array binding signal (z-score) [14]: 3.83
glycan array binding signal (z-score) (Gal(a1-3)Gal(b1-4)GlcNAc): -0.128
glycan array binding signal (z-score) (Gal(b1-3)Gal): -0.7
glycan array binding signal (z-score) [15]: 1.74
glycan array binding signal (z-score) [16]: -0.437
glycan array binding signal (z-score) [17]: -0.586
glycan array binding signal (z-score) [18]: -0.575
glycan array binding signal (z-score) (Gal6S(b1-4)Glc): -0.151
glycan array binding signal (z-score) [19]: -0.395
glycan array binding signal (z-score) [20]: 0.654
glycan array binding signal (z-score) (GalNAc6S(b1-4)GlcNAc): 0.019
glycan array binding signal (z-score) [21]: 5.14
glycan array binding signal (z-score) [22]: 3.75
glycan array binding signal (z-score) [23]: -0.199
glycan array binding signal (z-score) [24]: -0.259
glycan array binding signal (z-score) (GlcNAc(b1-6)GalNAc): 0.138
glycan array binding signal (z-score) (Kdn(a2-3)Gal(b1-4)Glc): -0.512
glycan array binding signal (z-score) [25]: 1.05
glycan array binding signal (z-score) (Man(a1-3)[Man(a1-6)]Man): -0.627
glycan array binding signal (z-score) [26]: -0.148
glycan array binding signal (z-score) [27]: 0.263
glycan array binding signal (z-score) [28]: 3.68
glycan array binding signal (z-score) [29]: -0.322
glycan array binding signal (z-score) (Neu5Ac(a2-6)Gal(b1-4)Glc): -0.522
glycan array binding signal (z-score) [30]: -0.302
glycan array binding signal (z-score) [31]: 0.537
glycan array binding signal (z-score) [32]: -0.463
glycan array binding signal (z-score) [33]: 0.179
glycan array binding signal (z-score) [34]: -0.641
